The assay has as its system PPARg:RXRa DBDmut IVT, anti-RXR (DBD mutation: RXRa K156A/R161A, NR concentration 270 nM, RXRa partner concentration 90 nM). The assay is described as follows: PBM binding z-score (relative to random genomic background probes); higher = stronger binding; sequences stand for … in GC…GCGATTGACAGCGTAGAATGAAGG
The gist of the method: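 Regression normalization was applied to scanned fluorescence from custom Agilent 4×180K protein-binding microarrays. Before scanning, arrays were incubated 1 h with ligand-free nuclear receptor dimers, and binding was detected with antibodies against each partner (one per run). Binding z-scores use the random background probes as reference.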
ATCTCTAGGTCAAGATAGTTCAGTGAATGCAAAT returned a PBM binding z-score of 6.08.

ATACCAAGGTGATCGTGAAGTCGTTGATACTAAC returned a PBM binding z-score of 0.462.

On to AACTCTAGGTAACCAAGTTCAGTGAATGCCGAAC, for which the PBM binding z-score was 3.59. With CCTGCTAGGTCACGGTCAGCTAATCTACAGTATG, the PBM binding z-score turned out to be 5.34.

With ATATGTAGGTTATGGGTCATTCAGGTTGGTTCGC, the PBM binding z-score is 7.25. The value for TTATCAAGGTGAGCTGAGGTCGTTGATCCAACTC was 1.53; that for ATCTCTAGGTAAGGTTCAGTGAAAGATCGATAGA was 1.52; that for TGAATGAGGTTAAAGATCTGGGAACGTGGCGTCG was 2.25. With CGTCAAAGTACAACTAAGGTAACGTAAAGCACGC, the PBM binding z-score was 0.337. Turning to CAAACTAGGTCAGAACAGGACAGTGAAGGATGAT, the PBM binding z-score turned out to be 7.14. Turning to GTACCAAGGTGAATAGGGCGTTGATGAGTAGGCG, the PBM binding z-score was determined as 1.79.

AGAATGATGTTATACGTAGATCAGGGAAGAAAGT: the PBM binding z-score was -0.521. As for CCTCGGAGGGCAACAGGAGGTCAGAGCTGCCAGA, the PBM binding z-score amounted to 0.555. For the sequence CCAGCCAGGTGAAAGGTAACTCAGTCTGGTACGC, the PBM binding z-score is 2.75. As for CTAGAAAGGTCGTGCTCAGGTGAGTATACCAAAC, the PBM binding z-score stood at 0.638. Sequence ATATGTAGGTTACATCCGGGTCATTCAGGCTATG returned a PBM binding z-score of 7.56. Turning to CCTAGCAGGCCAATTTGGGTCACTCAAGGCTTGA, the PBM binding z-score was found to be 2.7. For CCTGCTAGGTCATGGTCAGATAATCTACAGTATG the value was 4.17.

The values above are taken from the supplement of paper PMC6555819.
